# In the library only some 19% were active in any assay of this set; here they are far more common.
# HT1080 IDH1KD tx – kills HT-1080 cells with IDH1 knockdown | HT-1080 IDH1 knockdown viability, ATP luminescence, 48 h | Potency, µM (top dose mostly 46.1 µM), for the others: at the highest dose activity, negative = toxicity, usual class: cytotoxic | hit rate 2% among 360,000 | AID 686971;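 further: 0% = DMSO wells and -100% = cell-free medium wells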
#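 HT-1080-IDH1KD cells (IDH1 knocked down), 750/well in RPMI with 5% FBS, treated with compound 48 h at 37 degrees C. Viability by CellTiter-Glo luminescence, normalised to DMSO and no-cell wells; concentration-response curves classed.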
# KB-3-1 tox – KB-3-1 parental cell cytotoxicity; KB-3-1 viability, CellTiter-Glo ATP luminescence, 72 h; hit rate 1.4% among 400,000; AID 1347075; Potency, µM (titrated, usually from 46.1 µM), actives largely listed as cytotoxic; further: nearly all actives have a fitted effect of over 60% in size
#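 Cytotoxicity measured as CellTiter-Glo luminescence after 72 h at 37 C. Compound titrations were pinned onto drug-naive KB-3-1 parental adenocarcinoma cells grown in DMEM with 10% FBS, and normalized data fitted to concentration-response curves.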
# TDP1 cell CPT – growth inhibition of DT40 Tdp1-/-;hTDP1 cells with camptothecin (screen for TDP1 inhibitors); Potency, µM (top dose mostly 46.2 µM), for inactives: at the top dose activity change, negative = growth inhibition, most hits filed as inhibitors; chicken DT40 Tdp1-/-;hTDP1 cells + 20 nM CPT, ATP luminescence, 48 h; hit rate 12% among 420,000; further: nearly all actives have a fitted effect of over 55% in size
#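 Cell growth measured by CellTiter-Glo luminescence after a minimum 48 h, 37 C compound exposure with 20 nM CPT in Tdp1-knockout DT40 cells stably expressing hTDP1, seeded 400/well; qHTS titration format.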
# KB-V1 MDR tox – KB-V1 MDR subline cytotoxicity; KB-V1 MDR cells viability, CellTiter-Glo, 72 h; Potency, µM (series often up to 46.1 µM), hits mostly cytotoxic; hit rate 3.4% among 400,000; AID 1347076; further: nearly all actives have a fitted effect of over 60% in size
#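 Readout: CellTiter-Glo luminescence, 10 min after addition. Cells: KB-V1 MDR subline, 72 h at 37 degrees C with compound. Analysis: corrected, normalized data fitted to concentration-effect curves.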
# TDP1 cell noCPT – qHTS for Inhibitors of human tyrosyl-DNA phosphodiesterase 1 (TDP1): qHTS in cells in absence of CPT. DT40 Tdp1-/- hTDP1 cells, no CPT, ATP luminescence, 48 h. Potency, µM (doses to about 46.2 µM), for inactives: at the highest dose activity change, negative = growth inhibition, actives largely listed as inhibitors. hit rate 15% among 420,000. AID 686978, 2013; further: nearly all actives have a fitted effect of over 55% in size
#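 No-CPT arm: Tdp1-/-;hTDP1 DT40 cells (400/well) plus compounds, incubated ≥48 hr at 37 °C. Readout CellTiter-Glo luminescence.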
# HT1080-NT tox – kills 2HG-producing HT-1080-NT fibrosarcoma cells. HT-1080-NT fibrosarcoma viability, CellTiter-Glo ATP luminescence, 48 h. Potency, µM (series often up to 46.1 µM), for the others: at the top dose activity, negative = less viability, hits mostly cytotoxic. AID 686970. hit rate 1.6% among 360,000;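 further: NT is the 2HG producing partner of a matched IDH1 knockdown line; 0% = DMSO-treated cells and -100% = media-only wells without cells; nearly all actives have a fitted effect of over 55% in size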
#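 Viability of the 2HG-overproducing fibrosarcoma line after 48 hours of compound exposure at 37 degrees C was determined by luminescence with CellTiter-Glo, and concentration-effect curves were then fitted and categorized.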
# An asterisk follows results filed as active; i = inactive; ? = inconclusive; nt = no result given; ! = repeats disagree; [ ] = remark or other dose. The call rests on the fitted dose curve; in most records, active means well fitted curve in the direction sought with a large enough effect; inconclusive means small, poorly fitted or top-dose-only effect, or another doubt; inactive means no such curve, though single readings can be large; an effect the other way counts as inactive or inconclusive. Unless noted, on the % scale 0 is the no-effect control and ±100 the full control effect; potency means the concentration at half of the fitted maximal effect.
SMILES,HT1080 IDH1KD tx,KB-3-1 tox,TDP1 cell CPT,KB-V1 MDR tox,TDP1 cell noCPT,HT1080-NT tox
Cn1c(=O)c2c(nc(CN3CCc4ccccc4C3)n2Cc2ccccc2F)n(C)c1=O,-2%,?,8.2µM*,?,6.5µM*,-1%
CCOC(=O)c1nc(-c2ccc(OC)c(OC)c2)no1,17%,i,-10%,?,-5%,20%
CCn1c(SCC(=O)N2CCCc3ccccc32)nc2c(c1=O)SC(C)C2 (configuration not stated),-1%,i,16µM*,i,?,5%
CN(CCc1ccccc1)C(C(=O)c1ccc2c(c1)OCO2)c1nnnn1-c1ccccc1NC(=O)OC(C)(C)C (configuration not stated),-18%,?,15µM*,?,16µM*,-8%
CCN(c1cccc(C)c1)S(=O)(=O)c1cccc(C(=O)O)c1,5%,i,-2%,i,6%,10%
Cc1ccccc1S(=O)(=O)NC(=O)C1(C)CCN1C(=O)CCc1ccc(Cl)cc1Cl (configuration not stated),22%,i,-16%,i,-9%,2%
Cc1csc(NC(=O)c2ccccc2)n1,?,i,-1%,i,-22%,-23%
COc1ccc(NC(=O)Nc2ccc3c(c2)C(=O)N([C@H](C)CO)C[C@H](C)[C@H](CN(C)Cc2ccc(C(=O)O)cc2)OCCCC[C@@H](C)O3)cc1,10%,i,1%,i,-33%,11%
CN(C)C(=O)c1cccc(-c2cnc3c(NC=O)cc(-c4cccc(F)c4)cn23)c1,18%,i,21µM*,?,15µM*,29%
CCN(CC)c1ccc(/C=N/NC(=O)c2cc3ccccc3[nH]2)cc1,?,i,?,i,?,-28%
COc1ccc(CN2CCN(Cc3c[nH]c4ccccc34)CC2CCO)cc1C (configuration not stated),-16%,i,6.5µM*,i,9.2µM*,-26%
CC(C)[C@H]1COCCS(=O)(=O)N1Cc1ccccc1-c1cccc(Cl)c1,4%,i,?,?,?,-1%
CCOCCCn1c(=N)c(S(=O)(=O)c2ccccc2)cc2c(=O)n3cc(C)ccc3nc21,14%,i,?,?,16µM*,6%
Cc1cc(NC(c2ccc(Cl)cc2)c2ccc3cccnc3c2O)no1 (configuration not stated),?,?,4.1µM*,?,4.6µM*,?
CCn1c(=N)c(C(=O)NCc2ccccc2)cc2c(=O)n3cccc(C)c3nc21,nt,i,-17%,i,-27%,nt
CCOC(=O)c1cc(C#N)c(SCc2ccc(C#N)cc2)nc1C,-17%,i,-6%,2.3µM*,-22%,-1%
CCCNC(=O)C1(C)CCN(C(=O)c2c(F)ccc(C)c2F)C1 (configuration not stated),13%,i,3%,i,2%,22%
COc1ccc(Br)cc1CN1CCN(C(=O)c2ccco2)CC1,-3%,i,-6%,i,?,2%
Cc1ccc(-c2nn(-c3ccc(F)cc3)cc2C(=O)N2CCN(C3CCS(=O)(=O)C3)CC2)cc1 (configuration not stated),-1%,i,-12%,i,-26%,13%
COc1ccc(CC(=S)NCCc2ccccc2)cc1,-1%,i,-27%,i,?,-1%
O=C(NCc1cccnc1)C(=O)NCC(c1cccnc1)N1CCN(c2ccc(F)cc2)CC1 (configuration not stated),nt,i,21µM*,i,18µM*,nt
O=C(Nc1cccnc1)c1cc(-c2cccc(Br)c2)nc2ccccc12,-2%,i,?,10µM*,16µM*,-6%
Cc1ccc(S(=O)(=O)Nc2cc3c(cc2NCc2ccccc2)n(C)c(=O)n3C)cc1,nt,i,9.2µM*,i,16µM*,nt
Fc1ccc(N2CCN(c3nc(CN4CCOCC4)nc4scc(-c5ccccc5)c34)CC2)cc1,?,i,23µM*,i,15µM*,-29%
O=C(CCc1ccccc1)Nc1nnc(-c2ccc3c(c2)OCCO3)o1,-12%,i,-29%,i,-28%,-14%
SMILES,HT1080 IDH1KD tx,KB-3-1 tox,TDP1 cell CPT,KB-V1 MDR tox,TDP1 cell noCPT,HT1080-NT tox
O=C(NCC1OCCc2ccccc21)c1ccc(NC(=O)c2ccccc2Cl)cc1 (configuration not stated),-3%,i,-21%,?,?,-26%
Nn1c(SCC(=O)NCCc2ccc(F)cc2)nnc1C1CCCCC1,0%,i,0%,i,-5%,1%
O=C(C1CCCCC1)N1CCN(c2ccnc3cc(Cl)ccc23)CC1,?,?,10µM*,?,12µM*,-9%
COc1ccccc1CN1CC(C(=O)NCCN2CCOC2=O)CCC1=O (configuration not stated),6%,nt,1%,nt,-4%,0%
O=C(COc1ncnc2sccc12)Nc1cccc(S(=O)(=O)N2CCOCC2)c1,6%,i,-2%,i,-3%,3%
COC(=O)C[C@@H]1C=C[C@@H](NS(=O)(=O)c2ccc(OC)cc2)[C@@H](CO)O1,16%,i,8%,i,10%,20%
Cc1cc(C)cc(NC(=O)C(c2ccccc2)N2CCCC2)c1 (configuration not stated),7%,?,3.7µM*,i,2.9µM*,3%
COc1ccc(C/C(C)=N/NC(=S)Nc2ccc(C(C)C)cc2)cc1,4%,i,?,i,?,8%
O=C([O-])c1cc(-c2ccccc2)cc(-c2ccccc2)[n+]1CCc1ccc(Cl)cc1,?,?,4.6µM*,i,6.5µM*,?
CC(C)(C)c1ccc(C(=O)N2CCC(c3noc(-c4ccc(S(=O)(=O)N5CCCC5)cc4)n3)CC2)cc1,nt,nt,21µM*,nt,18µM*,nt
CCOC(=O)c1sc(NC(=O)c2cc(-c3ccccc3C)nc3ccccc23)c(C#N)c1C,?,8.2µM*,9.2µM*,?,7.3µM*,?
Cc1c(C(=O)NCC2COc3ccccc3O2)oc2ccc(S(=O)(=O)N3CCOCC3)cc12 (configuration not stated),9%,?,?,2.3µM*,?,10%
C=CCN(c1ccccc1Cl)S(=O)(=O)c1cccc(C(=O)NCCc2ccc(OC)cc2)c1,-15%,23µM*,?,2.3µM*,21µM*,-1%
Cn1cnnc1SCC(=O)Nc1ccc2ccccc2c1,5%,i,-30%,?,4%,4%
S=c1ncc2n[nH]nc2[nH]1,nt,?,6%,?,1%,nt
CC(=O)c1c(O)c2ccccc2n(C)c1=O,2%,i,4%,i,-9%,-3%
